Screening results deposited in PubChem by several laboratories.
Sampled rows, rich in hits. Any-hit rate of the full collection: about 3.2%.
Rce1 inh: yeast Rce1p protease inhibitors, primary screen, biochemical, fluorescence, cell-free homogeneous | yeast membranes, quenched prenylated peptide cleavage fluorescence | calls only | CAAX prenyl protease 2 (Saccharomyces cerevisiae (strain ATCC 204508 / S288c)), Q03530 | actives 0.27% (n = 290,000);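 active = fall in fluorescence gain of 50% or more versus controls, with final raw signal at or below 3038400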;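 note: plate controls were neutral control wells for no effect and wells lacking membranes for full effect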
TMEM16A inh: TMEM16A chloride channel inhibitors, primary screen, cell-based, HTS; normalized B-score (activity score, 25-100; higher = stronger inhibition) at 10 µM; Anoctamin-1 (Mus musculus), Q8BHY3; AID 588511, 2011; HEK293 TMEM16A/YFP iodide influx fluorescence, ionomycin; actives 1.2% (n = 310,000);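 active = ratio plate-corrected score three or more library SD toward inhibition, starting fluorescence score within five deviations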;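 note: score derived from kinetic fluorescence span divided by baseline fluorescence per well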
CHT block: inhibitors of human choline transporter CHT; High affinity choline transporter 1 (Homo sapiens), Q9GZV3; CHT-expressing cells, membrane potential dye, choline response; stronger effect = lower value; B-score at 10 µM; actives 0.86% (n = 310,000); AID 488975, 2010;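 active = B-score over 3 SD under the library average, and starting fluorescence ratio not unusually high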;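 note: choline stimulus applied at its EC90 after an EC20 pre-addition; B-score computed on integrated fluorescence ratio after choline addition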
TMEM16A act: TMEM16A chloride channel activators or potentiators, primary screen, cell-based, HTS; B-score at 10 µM; AID 623877, 2012; actives 0.3% (n = 340,000); HEK293 TMEM16A/YFP-H148Q/I152L, iodide quench fluorescence; stronger effect = lower value;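 active = fluorescence-ratio B-score plate-corrected deviation score at least 3 library SD below zero, with starting fluorescence score within 5 deviations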;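 note: channel opened by trigger with iodide after compound preincubation; score built on the fluorescence ratio of max minus min over baseline; more negative score means more quench and so TMEM16A activation or potentiation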
Kir21 inh: inhibitors of mouse Kir2.1 inward-rectifier potassium channel | AID 1672, 2009 | actives 0.85% (n = 310,000) | HEK293-Kir2.1, FluxOR thallium flux fluorescence; stronger effect = lower value | B-score at 10 µM;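 active = fluorescence ratio B-score at or below minus 3 SD of library scores, with starting-brightness B-score within 2 SD, cut at about -4.2 in these data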;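 note: channel flux triggered by added potassium and thallium sulfate stimulus; B-score of peak minus minimum fluorescence over baseline after thallium stimulus; more negative B-score means stronger Kir2.1 block with less thallium influx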
Target sequence (P35561 whole entry, looked up): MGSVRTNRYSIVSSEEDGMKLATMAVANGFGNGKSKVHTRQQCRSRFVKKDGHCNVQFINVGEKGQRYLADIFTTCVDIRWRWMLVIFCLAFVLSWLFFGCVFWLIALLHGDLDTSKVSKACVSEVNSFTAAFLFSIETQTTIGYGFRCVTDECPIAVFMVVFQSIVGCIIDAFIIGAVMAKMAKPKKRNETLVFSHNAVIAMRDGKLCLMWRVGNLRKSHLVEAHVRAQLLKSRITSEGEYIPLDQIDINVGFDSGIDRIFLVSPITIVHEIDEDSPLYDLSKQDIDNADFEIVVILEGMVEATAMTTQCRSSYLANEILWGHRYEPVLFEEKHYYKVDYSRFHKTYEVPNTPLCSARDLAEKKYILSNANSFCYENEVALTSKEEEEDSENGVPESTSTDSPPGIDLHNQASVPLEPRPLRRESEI
CHT allo act: CHT positive allosteric modulators, primary screen, cell-based, membrane potential dye, choline EC20 | B-score at 10 µM | High affinity choline transporter 1 (Homo sapiens), Q9GZV3 | actives 0.49% (n = 310,000) | AID 488977, 2010 | CHT-expressing cells; stronger effect = higher value; LV-AA mutant CHT in HEK293 cells;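 active = initial fluorescence not abnormally high and integrated response B-score, plate-corrected, over 3 SD above library mean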
CHT activ conf: CHT activators, confirmation, cell-based, membrane potential dye, duplicate; shares compounds with CHT allo act; CHT-expressing cells, membrane potential dye fluorescence (FDSS); % of choline EC20–EC90 response window; HEK293 expressing CHT LV-AA mutant; choline added at its EC20; activation, % at 10 µM; actives 91% (n = 2,500);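 active = primary screen active, with duplicate mean activation above negative control mean plus 3 SD, cut at about 11% in these data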
HEK293 MP dye: membrane potential response in parental HEK293 cells, counter-screen for CHT activator project, cell-based, membrane potential dye | shares compounds with CHT allo act | membrane potential dye fluorescence (FDSS); measured after EC20 choline addition | ratio readout change at 10 µM, hits read low | actives 62% (n = 2,500) | AID 623908, 2012;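 active = duplicate-averaged ratio beyond 3 SD from buffer wells, up or down, though filed actives are nearly all decreases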
The depositor's hits bear a star; i = inactive; x = not tested or not shown; + = active, no number.

SMILES	Rce1 inh	TMEM16A inh	CHT block	TMEM16A act	Kir21 inh	CHT allo act	CHT activ conf	HEK293 MP dye
COc1ccc(C(=O)C[n+]2ccc3ccccc3c2C)cc1	i	i	i	i	-1.5	i	48*	-32*
CCN1CCN(C(=O)CCn2c(=O)c3cccn3c3cccnc32)CC1	i	i	i	i	-0.99	i	58*	-30*
CC(=O)c1ccc(NC(=O)Nc2ccc(NS(=O)(=O)c3ccc(C)cc3)cc2)cc1	i	i	i	i	-1.2	i	x	x
N=c1c2c3c(sc2ncn1CCN1CCOCC1)CCCCC3	i	i	i	i	-0.93	i	69*	-32*
O=C(COC(=O)c1cc[n+]([O-])cc1)Nc1cc([N+](=O)[O-])ccc1Cl	i	i	i	i	-0.55	i	40*	-50*
CCOC(=O)C1=C(C)S/C(=C\N(C)C)C1=O	i	i	i	i	0.01	11*	61*	-54*
Cc1cc(C)n2nc(C(=O)Nc3cccnc3)nc2n1	i	i	i	i	-0.41	8.7*	47*	-48*
Cc1nnc(NC(=O)CSc2nnc(CC(=O)Nc3ccccc3C)n2C)s1	x	i	i	i	-0.24	i	x	x
Nc1c(N2CCCC2)cc(Cl)c2nonc12	i	i	i	i	-0.28	i	x	x
CSc1nc(C(=O)N2CCCC(C(=O)c3ccc(Cl)cc3)C2)cs1 (configuration not stated)	i	i	i	i	-3.4	i	x	x
CC1=NN(c2nc3ccccc3[nH]2)C(=O)/C1=C/N(C)C	i	i	i	i	-0.17	i	46*	-33*
Cc1cc(C)nc(NC(N)=NCCc2c[nH]c3ccccc23)n1	i	i	i	i	0.13	8.6*	60*	-61*
Clc1ccccc1OCCN1CCC(Cc2ccccc2)CC1	i	i	i	i	-4.3	i	x	x
OCCN(CCCn1c(-c2ccncc2)nc2ccccc21)c1nc(CN2CCCCC2)cs1	i	i	i	i	1.9	i	60*	-44*
COc1ccc(C(=O)N(CCc2ccccc2)Cc2ccccc2)c(OC)n1	i	i	i	i	-0.76	10*	14*	i
NC(=O)COC(=O)CC12CC3CC(CC(Br)(C3)C1)C2	i	i	i	i	-0.57	i	x	x
Brc1ccc(C2=Nn3cnnc3SC2)cc1	i	i	i	i	-0.05	i	x	x
COc1ccc(C(=O)CSc2nnc(CNC(=O)c3ccco3)n2C)cc1	i	i	i	i	-0.03	6.6*	69*	-51*
Cc1c(/C=N/NC(=O)c2ccc(O)cc2)c2ccccn2c1C(=O)c1ccc(F)cc1	i	i	i	i	0.05	i	x	x
Cc1ccc(OCC(O)Cn2c(=N)n(CCN3CCCCC3)c3ccccc32)cc1 (configuration not stated)	i	i	i	i	-4.3*	9.6*	20*	i
O=C(CCl)Nc1ccccc1C(=O)Nc1ccc2c(c1)OCO2	i	i	i	i	0.57	i	x	x
C=C(CN(C)C)C(=O)c1ccc2c(c1)OCO2	x	x	x	i	x	x	x	x
Cc1cc(OC(C)C(=O)NCCCN2CCOCC2)c2c(C)c(C)c(=O)oc2c1 (configuration not stated)	i	i	i	i	0.21	6.4*	62*	-48*
CN1OC[C@@H]2CN(C(=O)CCc3ccccc3)[C@H](c3cccc(-c4ccccc4)c3)C[C@@H]21	x	x	x	i	x	x	x	x
CCC(C(=O)N(C(C)C)C(C)C)c1ccccc1 (configuration not stated)	x	x	x	i	x	x	x	x
SMILES	Rce1 inh	TMEM16A inh	CHT block	TMEM16A act	Kir21 inh	CHT allo act	CHT activ conf	HEK293 MP dye
Cc1cc(-c2ccccc2)nc2[n+]1CCN2C	i	i	i	i	-0.66	7.5*	61*	-59*
CS(=O)(=O)NCCC1=CCCCC1	i	i	i	i	-0.06	i	x	x
CC(OC(=O)Cc1c[nH]c2ccccc12)C(=O)NC1(C#N)CCCCC1 (configuration not stated)	x	i	i	i	-0.26	i	x	x
O=C1c2cc([N+](=O)[O-])ccc2-c2ncccc21	i	i	i	i	1.7	7*	63*	-41*
Cc1cc(Nc2ncc(Cl)cc2Cl)n(-c2ccccc2C)n1	i	i	i	i	-4.8*	8.8*	42*	i
COc1ccc(C(=O)C(CCCCC(CN(C)C)C(=O)c2ccc(OC)cc2)CN(C)C)cc1 (configuration not stated)	i	i	i	i	-2.8	i	15*	-27*
Cc1ccc2c(c1C)C(=O)C(=O)N2	x	x	x	i	x	x	x	x
CCOC(=O)CNC(=O)CSc1cc(C)nc2ccc(OC)cc12	i	i	i	i	-0.39	i	44*	-42*
Cc1ccc(-c2c[n+](Cc3cccc(Cl)c3)c3n2CCC3)cc1	i	i	i	i	0.24	8*	56*	-40*
O=C(CSCc1c(F)cccc1Cl)NCc1cccnc1	i	i	i	i	-0.11	i	x	x
CN(C)CCCOc1nc2c(c(=O)n(C)c(=O)n2C)n1C	i	i	i	i	1.6	9.1*	49*	-55*
Cc1ccc(C)c(N2CCN(C3CCCCC3NS(=O)(=O)c3ccccc3)CC2)c1 (configuration not stated)	i	i	i	-6.2*	0.68	6.3*	16*	i
Cn1cnc2c(N3CCCCC3)nccc21	i	i	i	i	-0.01	8.7*	71*	-64*
CC(C)CCOC(=O)/C(=C/c1ccco1)NC(=O)/C=C/c1ccccc1	i	i	i	i	0.41	8.4*	16*	i
Cc1cc(C)n(CCN(C)c2nc3nonc3nc2NC2CC2)n1	i	i	i	i	1.1	i	x	x
Cc1ccc(S(=O)(=O)N(c2ccc(Br)cc2)C2C=CS(=O)(=O)C2)cc1 (configuration not stated)	i	i	i	i	-0.23	i	x	x
